Potency and affinity values are given separately.
test: reduction of Shn3 3'UTR firefly luciferase signal, dose response, Schnurri-3 inhibitor project, cell-based, Clone20 osteoblasts, cherry-pick, set 2 (AID 720490); settings: Clone20 osteoblast Shn3 3'UTR firefly luciferase, 24 h; series mostly up to 35 µM; activity change, negative = inhibition: at the top concentration;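 active = compound whose fitted half-maximal concentration for signal loss stays within twice its top tested dose in every run; inconclusive = runs not all active and not all inactive; inactive = every run inactive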

Activity change, negative = inhibition, inactive:
CCOC(=O)Cn1c(S(=O)(=O)Cc2ccccc2Cl)nc(-c2ccccc2)c1-c1ccccc1 -13.2%
O=C1S/C(=C\c2ccc(N3CCOCC3)o2)C(=O)N1Cc1c(F)cccc1Cl -0.988%
CCN(CC)Cc1c(O)ccc2c1O/C(=C\C=C\c1ccccc1)C2=O 0.079%
CCOC(=O)c1cn(CC(=O)Nc2cccc(Cl)c2C)nn1 3.38%
